# Test results taken from PubChem BioAssay AID2417 (National Center for Advancing Translational Sciences (NCATS), 2010).
# Hit rate of the full screen: of about 140,000 compounds, about 4,300 (3.1%) were called active. About 21% were inconclusive and are not listed. For the sample, actives were picked, then their nearest neighbours and some compounds at random. Unmarked numbers belong to inactive results.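 The calls were made as follows: active = readout at or below -70, meaning at least 70% loss of cells showing the perinucleolar compartment, a nuclear body marking cancer cells; inconclusive = readout between -30 and a set limit; inactive = the rest.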
# Assay: High Content Assay for Compounds that inhibit the Assembly of the Perinucleolar Compartment
# Conditions: PC3M PTB-GFP, PNC prevalence imaging, 16 h; at 10 µM; stronger effect = lower value
# Description: High Content Assay for Compounds that inhibit the Assembly of the Perinucleolar Compartment NIH Chemical Genomics Center [NCGC] NIH Molecular Libraries Probe Centers Network [MLPCN] MLPCN Grant: MH082371-01A2 Assay Submitter (PI): Sui Huang, Northwestern University, Feinberg School of Medicine, Cell and Molecular Biology, Chicago, Illinois. The perinucleolar compartment (PNC) is a non-membrane-bound nuclear subdomain that is associated with but structurally distinct from the nucleolus. The PNC is a heritable trait, in which the number of PNCs per cell in daughter cells often mimics that of their mother cells. The PNC is heterogeneous in shape, is stable through interphase, disassembles during mitosis, and reassembles in early G1. The PNC is concentrated with newly synthesized RNA polymerase III (pol III) RNAs (MRP RNA, RNAse P H1 RNA, hY RNAs[hY1, 2, 5], Alu RNA, and SRP [7SL] RNA) and RNA binding proteins (nucleolin, PTB, CUG-BP, KSRP, Raver1, Raver2, and Rod). […] Extensive in vitro studies have shown that the PNC is unique to tumor cells and preferentially forms in tumor cells derived from solid tissues. Examination of cancer cell lines from various origins and malignant capacities has shown that PNC prevalence correlates with the malignancy of tumors and has the potential to be developed as a pan-cancer prognostic marker. […] Although the PNC is associated with a DNA locus and a handful of components have been identified, much remains to be investigated regarding the structure and function of the PNC and its mechanistic link to cancer. We have previously shown that PNC prevalence reduction is a valid strategy to identify compounds that can be used to study the structure and function of the PNC. It is necessary, however, to create a screening platform that is able to test a large number of compounds in an automated fashion. Here we report the development and robustness of an automated whole-cell phenotypic image-based screening assay that is capable of identifying such compounds.
# PNC High Content Imaging Assay Procedure: 1. Cells at a density of 75-90% confluency in T175 flasks were harvested using 7 ml TrypLE Express cell dissociation reagent. After dissociation (5 minutes room temperature incubation) 10 ml of complete media was added to the TrypLE/cell suspension. The liquid was transferred to a 50 ml Conical tube and cells were pelleted at 1000 RPM for 5 min. Supernatant was removed and cells were resuspended to a final density of 150-200 cells/ul in complete media. 2. Cells were plated in 5 ul volume (750-1000 cells/well) into 1536 well Black uclear Aurora Low Base plates and allowed to recover and adhere at 37 C in a humidified 5% CO2 incubator for 4 hours. 3. After 4 hour incubation, compound libraries (23 nl of […] in columns 5-48) were transferred to the plates in duplicate using a 1536 well pintool. Camptothecin positive control (59 uM final) was added to column 2 and 1:3 dilutions of camptothecin was added to column 3. DMSO negative controls were present in columns 1 and 4. 4. After a 16 hour incubation in the 37 C incubator, cells were fixed by the addition of 4 ul of 6% EM grade paraformaldehyde (containing 0.1% triton X 100) directly to the cells. The plates were incubated at room temperature for 20 minutes. The liquid was removed using a 32 channel Kalypsys aspirator and the fixed cells were washed twice with 5 ul PBS followed by a final addition of 5 ul PBS containing 1 ug/ml Hoechst 33342. 5. Fixed plates were sealed and sotred at 4C until imaged. 6. Plates were imaged on an InCell 1000 automated microscope using a 20 x objective, a standard FITC filter set, no camera binning, and an exposure time of ~100-150 msec/well. 7. Data analysis. PNC prevalence was determined using the Multitarget analysis module from InCell Workstation software (V3.5 ) and analysis was run on a quad core workstation using the Incell Developer Toolbox (V1.7). […]
row,Compound,"activity change (PNC), negative = inhibition"
1,COc1ccc(-c2cc3ccc(OCc4nn[nH]n4)cc3oc2=O)cc1,-119% (active)
2,Cc1ccc(S(=O)(=O)N2CC(=O)Nc3ccccc32)cc1C,5.54%
3,Cc1nc2ccccc2cc1OCc1ccc(F)cc1,41.2%
4,Cc1cc(C(=O)COC(=O)CNC(=O)c2ccc(F)cc2)c(C)n1Cc1ccco1,8.75%
5,COc1ccc(NC(=O)CN2CCN(S(=O)(=O)c3ccc(F)cc3)CC2)cc1Cl,-123% (active)
6,Cc1nc2ccccc2nc(C)c1=NOCc1ccc(Cl)cc1Cl,-24.9%
7,COc1ccc(CNC(=O)CCCn2nc(C)c([N+](=O)[O-])c2C)cc1,1.72%
8,COc1ccccc1N(C(=O)Cn1nnc2ccccc21)C(C(=O)NCc1ccco1)c1ccc(C)o1 (stereo unspecified),20.9%
9,CCS(=O)(=O)N1Cc2ccccc2CC1C(=O)Nc1nc2ccc(F)cc2s1 (stereo unspecified),48.1%
10,Cc1ccsc1C(=O)N/N=C/c1ccc([N+](=O)[O-])cc1,-4.41%
11,CCOc1ccc(NC(=O)Nc2cc(C)ccc2OC)cc1,-3.12%
12,CC(C)=C(NC(=O)c1ccccc1)C(=O)N/N=C(\C)c1ccccc1O,6.63%
13,Cc1cc(C)c2c(c1)cc(C)c1nnc(SCC(=O)Nc3cc(C)on3)n12,-88.4% (active)
14,COCCCNC(=S)NC(=O)c1ccccc1,-29.6%
15,CC(=O)c1ccc(NC(=S)NC(=O)CC(C)C)cc1,18.7%
16,CCCCNc1nc2c(c(=O)n(C)c(=O)n2C)n1Cc1cccc(OC)c1,-17.3%
17,C=CCn1c(SCC(=O)NC23CC4CC(CC(C4)C2)C3)nc(O)cc1=O,-100% (active)
18,CCc1ccc(NC2Nc3cc(C)nn3S2)cc1 (stereo unspecified),66.7%
19,OC(COCc1ccco1)CN1CCN(c2ccccc2)CC1 (stereo unspecified),-85.3% (active)
20,Cc1ccc(C2=NN(C(=O)CSc3nc(N)cc(N)n3)C(c3ccco3)C2)cc1 (stereo unspecified),-113% (active)
21,O=C(Nc1ccn(Cc2ccccc2)n1)c1n[nH]c([N+](=O)[O-])c1Cl,5.38%
22,Cc1ccc(N(Cc2cc3ccccc3[nH]c2=O)C(=O)c2cccs2)cc1,4.02%
23,CCCC(=O)Nc1ccc(C(=O)N/N=C/c2ccc[nH]2)cc1,-29.4%

row,Compound,"activity change (PNC), negative = inhibition"
1,CN1CCCC(OC(=O)COc2ccc(Br)cc2)C1 (stereo unspecified),-86.4% (active)
2,CCC(C)(C(=O)Nc1ccccc1C)N(C(=O)CNC(C)=O)c1ccc(C)cc1 (stereo unspecified),-15.4%
3,COc1ccc(S(=O)(=O)Nc2ccc3oc(C)c(C(C)=O)c3c2)cc1,56.6%
4,COc1ccccc1-c1nnc(SCC(=O)Nc2cc(C)on2)o1,-4.25%
5,CC1(C)C2CC=C(/C=N/NC(=O)c3ccc(Cl)cc3)C1C2 (stereo unspecified),14.2%
6,C=CCNC(=O)c1ccccc1NC(=O)c1ccc(Cl)c(S(=O)(=O)Nc2cccc(C)c2C)c1,-8.83%
7,Cc1ccc(S(=O)(=O)N2CCCC2C(=O)OCc2nc3sc(C)c(C)c3c(=O)[nH]2)cc1 (stereo unspecified),7.12%
8,CCOC(=O)C1CCN(C(=O)CSc2cc(=O)n(C)c3ccccc23)CC1,0.103%
9,COC(=O)C1=C(Nc2ccc(OC)cc2)C=C(C)C(C(=O)OC)C1c1ccc(C)cc1 (stereo unspecified),-17.7%
10,COc1cccc(/C=N/NC(=O)c2cccc([N+](=O)[O-])c2)c1OS(=O)(=O)c1ccc(C)cc1,20.7%
11,CC(=O)c1sc(N/N=C\c2ccc(C)cc2)nc1C,25.4%
12,COc1ccc(Br)cc1C(=O)Nc1cccc(C)c1C,-16.5%
13,COc1ccc(-c2ccnc(SCC(=O)N3CCOCC3)n2)cc1,-100% (active)
14,O=[N+]([O-])c1ccc(N2CCNCC2)cc1NCc1cccnc1,59.2%
15,CCCOc1ccccc1C1CC(=O)Nc2cc3c(cc21)OCO3 (stereo unspecified),-92% (active)
16,Cc1scc(C(=O)NNC(=S)NCC(C)C)c1C,-6.46%
17,CCOC(=O)c1nnn(-c2nonc2-n2cccc2)c1CN1CCC(C(=O)OCC)CC1,10.9%
18,COc1ccc(CCC(=O)OCC(=O)Nc2ccc(C)c(S(=O)(=O)N(C)C)c2)cc1,34.8%
19,O=C(CSc1nnc(SCc2ccc(Cl)cc2)s1)N/N=C/c1ccccc1Cl,-24.9%
20,COc1ccc(S(=O)(=O)NC(C)C(=O)Nc2cccc([N+](=O)[O-])c2)cc1 (stereo unspecified),-19.9%
21,COC(=O)c1sccc1NC(=O)c1cc(OC)c(OC)c(OC)c1,81.2%
22,CCOC(=O)C1=C(C)NC(=O)NC1c1ccccc1 (stereo unspecified),2.37%
23,COc1ccccc1NC(=O)C1=C(C)Nc2nc3ccccc3n2C1c1cccs1 (stereo unspecified),-82.7% (active)

row,Compound,"activity change (PNC), negative = inhibition"
1,C=CCn1c(SCC(=O)c2ccc(Br)cc2)nnc1C(C)NC(=O)Cc1ccc(OC)cc1 (stereo unspecified),11.4%
2,O=C1OC(OC(=O)c2ccccc2Br)C(N2CCOCC2)=C1Cl (stereo unspecified),84.2%
3,CONc1nc2nonc2nc1NOC,47%
4,COCc1cc(C)nc2sc3c(=O)n(-c4cccc5ccccc45)nnc3c12,0.942%
5,COC(=O)C1=C(C)N(C)C(=S)NC1c1ccccc1 (stereo unspecified),-28.4%
6,Cc1cc(C(F)(F)F)nn1-c1nc(-c2ccco2)cc(C(F)(F)F)n1,-13%
7,O=C(/C=C/c1ccc(Cl)cc1)N1CCN(c2ccccc2[N+](=O)[O-])CC1,-91.4% (active)
8,CCOC(=O)c1c(NC(=O)c2ccc(N3CCOCC3)c([N+](=O)[O-])c2)sc(C)c1C,28.7%
9,CCN(CC)c1ccc(C2C3CCCCC3(O)CCN2CC(=O)Nc2ccccc2)cc1 (stereo unspecified),-22.9%
10,Cc1noc(NS(=O)(=O)c2ccc(NC(=O)C34CCC(CC3)C4)cc2)c1C,-120% (active)
11,NS(=O)(=O)c1cc(C(=O)NCCOc2ccccc2)c(Cl)cc1Cl,-9.28%
12,N#C/C(=C/c1ccc(N2CCOCC2)o1)C(=O)N1CCOCC1,61.9%
13,COc1ccc(C(C(=O)NC2CCCCC2)N(C(=O)Cc2c[nH]c3ccccc23)c2ccccc2)cc1OC (stereo unspecified),32.6%
14,CC(C)CNC(=S)NNC(=O)c1nn(C)cc1Cl,-100% (active)
15,COC(=O)c1cn(-c2ccccc2)nc1-c1cccnc1,-22.9%
16,C=CCn1c(SCc2ccc(Cl)c(Cl)c2)nnc1C(CO)NC(=O)c1ccc(OC)cc1 (stereo unspecified),-102% (active)
17,Cc1ccc(C(=O)COC(=O)CCCC(=O)NC2CCCCC2)cc1[N+](=O)[O-],17%
18,CCn1c(NC(=O)c2nn(C)cc2Br)nc2ccccc21,-114% (active)
19,C=C(C)C1CC=C(C)/C(=N\NC(=O)CNc2ccccc2OC)C1 (stereo unspecified),-81.8% (active)
20,O=C(NC(=O)N1CCOCC1)c1ccccc1,6.63%
21,Cc1ccccc1NC(=S)N(CCCN1CCOCC1)Cc1cccs1,27.2%
22,CCOC(=O)C1CCN(C(=O)/C=C/c2cc(OC)c(OC)c(OC)c2)CC1,5.16%
23,COc1cccc(/C=N\NC(=O)C2=NNC(=O)C2C)c1O (stereo unspecified),-8.21%

row,Compound,"activity change (PNC), negative = inhibition"
1,NC1=NC(=O)C(Cc2cccc(Cl)c2Cl)S1 (stereo unspecified),-13.4%
2,COC(=O)c1ccc(NC(=O)CSc2nnc(-c3ccncc3)n2C)cc1,-12.9%
3,COCC(=O)Nc1cc(C(=O)OC)cc(C(=O)OC)c1,0.32%
4,O=C(CN1CCN(c2ncc(C(F)(F)F)cc2Cl)CC1)Nc1ccc2c(c1)OCO2,-86.4% (active)
5,COc1ccc(-c2ccc(Nc3ccc(S(=O)(=O)N4CCCC4)cc3)nn2)cc1OC,7.04%
6,O=[N+]([O-])c1ccc(NCCCO)c(C(F)(F)F)c1,59.3%
7,O=[N+]([O-])c1cc(S(=O)(=O)N2CCCC2)ccc1NN=C1CCCC1,27.5%
8,CCCCOC(=O)Nc1nccs1,243%
9,O=C(NCCN1CCOCC1)[C@H](Cc1ccccc1)N1C(=O)c2ccccc2C1=O,-13.4%
10,Nc1nc(SCC(=O)NN(c2ccccc2)c2ccccc2)n[nH]1,8.76%
11,CCOc1ccc2[nH]c(=O)c(CN(Cc3nnnn3CCc3ccccc3)CC3CCCO3)cc2c1 (stereo unspecified),-100% (active)
12,Cc1ccc(-c2nc(CS(=O)CC(=O)NC3CCCC3)c(C)o2)cc1 (stereo unspecified),-106% (active)
13,CCOC(=O)c1ccc(NC(=O)CSc2ncccn2)cc1,-27.8%
14,COc1ccc(Nc2cc(C)nc(-n3nc(C)cc3C)n2)cc1,-93.3% (active)
15,O=[N+]([O-])c1cccc(S(=O)(=O)N2CCCCCC2)c1,-7.16%
16,C=CCn1c(N)cc(=O)nc1SCC(=O)Nc1cccc2ccccc12,69%
17,CCCOc1ccc(Cn2ccnc2)cc1[N+](=O)[O-],-21.9%
18,COc1ccc(N2C(=O)C(O)C2c2ccc(C)cc2)cc1 (stereo unspecified),-29.1%
19,Cc1ccc(Cn2c(NC(=O)c3ccco3)nc3ccccc32)cc1,2.65%
20,COc1ccc(OC)c(NC(=O)Cn2c(=O)oc3ccccc32)c1,0.891%
21,Cc1ccc(N2C(=O)C(NC(=O)c3c(F)cccc3F)(C(F)(F)F)C3=C2CC(C)(C)CC3=O)cc1 (stereo unspecified),-6.53%
22,Cc1ccccc1NC(=O)c1ccc(COc2ccc3c(C)cc(=O)oc3c2)cc1,90.9%
